Bioassay records deposited in PubChem by National Center for Advancing Translational Sciences (NCATS).
MBNL1-CUG inh: inhibitors of human MBNL1 binding to CUG repeat RNA; 0.036% of 280,000 active; AID 2675; Potency, µM (doses to about 57.5 µM), without a hit: top-dose activity change, negative = inhibition, actives largely listed as inhibitors; TR-FRET MBNL1-His/biotin-(CUG)12 binding, 665/545 ratio; active = well fitted inhibition curve with a large enough effect in the signal ratio, with a control signal flat, not every such curve was filed as active; inconclusive = small, poorly fitted or top-dose-only effect, or effect the other way, or a change in a side signal; inactive = no such curve, though single readings can be large or run the other way; the % refers to the signal ratio; note: potency is the fitted concentration of half-maximal effect; % is set by controls: 0 for no effect and ±100 for the full control effect
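TR-FRET between His-tagged MBNL1 and biotin-(CUG)12 RNA, detected with Tb anti-His antibody (0.055 ng/ul) and streptavidin-XL665 (5 nM), 60 min at room temperature. Compounds titrated 92 nM to 58 uM; 665/545 nm ratio normalized to buffer and complex controls.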
TRHR agonist-1: TRH receptor (human) agonism; TRHR cells, calcium flux fluo-8, FDSS agonist mode; 0.18% of 360,000 active; AID 493084; activation, % at 2 µM; in the data active = activation above about 30%; note: 0% is about no effect
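Read-out: compound-evoked intracellular calcium rise in TRHR cells, fluo-8 dye, kinetic FDSS fluorescence at 1 s/cycle following a 10-cycle baseline. Cells cultured overnight before dye loading (30 min–1.5 h, RT).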
TRHR enhancer-1: allosterically enhances the human TRH receptor | P34981 | TRHR cells, fluo-8 calcium fluorescence, EC20 TRH enhancement | enhancement, % at 2 µM | 0.66% of 360,000 active | AID 493056; in the data active = enhancement above about 30%; note: 0% is about no effect
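Enhancer read-out: after compound pinning and an initial kinetic agonist-mode read, an EC20 of TRH (10 nM final) was injected and fluo-8 calcium signal (Ex 480/Em 530) followed at 1 s/cycle for 100 cycles in TRHR-expressing cells.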
Epigenetic reg: regulators of epigenetic silencing causing reporter derepression in mouse cells; murine LDR cells, GFP reporter derepression, 30 h; Potency, µM (top dose mostly 53.9 µM), for inactives: at the highest dose GFP activation, most hits filed as activators; 0.2% of 280,000 active; note: potency is the fitted concentration of half-maximal effect; % of control where 0% means no effect; nearly all actives have a fitted effect of over 60% in size
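In this reporter-derepression format, murine cells bearing a silenced integrated CMV-GFP locus incubate with test compound (30 h, 37 C), then are washed and imaged; fluorescent objects of 20–120 um count as induced cells.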
CBFb-RUNX1 inh: inhibitors of human CBF-beta and RUNX1 interaction; 230,000 tested, under 10 active; Q01196+Q13951; Potency, µM (series often up to 59.8 µM), without a hit: top-dose activity, negative = inhibition, actives largely listed as inhibitors; AID 1477; AlphaScreen CBFb-His/RUNX1-biotin binding, biochemical; note: % of control where 0% means no effect
Target sequence (Q01196 whole entry, looked up): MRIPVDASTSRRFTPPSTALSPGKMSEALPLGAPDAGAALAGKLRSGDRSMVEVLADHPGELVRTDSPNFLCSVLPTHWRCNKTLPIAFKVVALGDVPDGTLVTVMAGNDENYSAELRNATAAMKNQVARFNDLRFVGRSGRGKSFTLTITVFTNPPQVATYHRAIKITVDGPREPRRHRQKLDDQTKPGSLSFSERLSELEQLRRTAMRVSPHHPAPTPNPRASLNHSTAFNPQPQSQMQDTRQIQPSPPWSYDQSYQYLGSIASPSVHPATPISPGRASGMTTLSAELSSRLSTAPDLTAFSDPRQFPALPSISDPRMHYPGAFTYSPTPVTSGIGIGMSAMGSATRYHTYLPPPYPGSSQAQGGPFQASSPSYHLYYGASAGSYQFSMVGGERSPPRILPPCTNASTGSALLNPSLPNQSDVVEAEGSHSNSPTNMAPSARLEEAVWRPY
Target sequence (Q13951 whole entry, looked up): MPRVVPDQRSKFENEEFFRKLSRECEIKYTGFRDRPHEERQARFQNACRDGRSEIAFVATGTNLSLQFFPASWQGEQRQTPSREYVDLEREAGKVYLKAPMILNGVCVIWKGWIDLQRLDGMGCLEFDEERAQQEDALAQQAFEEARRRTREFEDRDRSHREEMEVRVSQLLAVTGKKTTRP
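His-tagged CBF-beta and biotinylated RUNX1 (30 nM each) were premixed 20 min at room temperature, exposed to compound for 15 min, then given nickel-chelate and streptavidin AlphaScreen beads (50 ng each). After 90 min, AlphaScreen signal was read.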
IL2 activator: IL-2 activation. 0.065% of 360,000 active. AID 652025. IL-2 activation reporter assay, cell-based qHTS; stimulated with anti-CD3/CD4/CD28 beads; in transgenic mouse T cells. activation, % (series mostly up to about 46 µM); in the data active = activation above about 50%; inconclusive = mostly about 30% to 49%; note: 0% is about no effect
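Readout is EGFP and DsRed signal by fluorescent plate cytometry after 18 h at 37 degrees C. Transgenic mouse T cells (750/well) received compound for 60 min before bead stimulation (anti-CD3, anti-CD4, anti-CD28); memory T cells served as non-tolerant control.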
TRHR enhancer-2: human TRH receptor allosteric enhancement confirmation | shares compounds with TRHR enhancer-1 | TRH receptor cell assay, enhancer confirmation qHTS | activity change, negative = inhibition, % at 46.1 µM | 970 tested, under 10 active | AID 493076;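 note: compound effect scored on response to added TRH at EC20 of 10 nM; 0% is about no effect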
TRHR agonist-2: confirmation of human TRH receptor agonists. shares compounds with TRHR enhancer-1. TRHR-expressing cells, agonist activation read-out. Potency, µM (titrated, usually from 46.1 µM), for inactives: at the top dose activation, most hits filed as activators. 8% of 970 active; note: potency is the fitted concentration of half-maximal effect; 0% is about no effect; nearly all actives have a fitted effect of over 75% in size
Active calls of the source: *; ? = inconclusive; . = no result shown; [ ] = remark or other dose. In the library only some 0.88% were active in any assay of this set; here they are far more common. Unless noted, calls come from the whole dose curve; as a rule, active = well fitted curve in the direction sought with a large enough effect; inconclusive = small, poorly fitted or top-dose-only effect, or another doubt; inactive = no such curve, though single readings can be large; an effect the other way counts as inactive or inconclusive.

SMILES	MBNL1-CUG inh	TRHR agonist-1	TRHR enhancer-1	Epigenetic reg	CBFb-RUNX1 inh	IL2 activator	TRHR enhancer-2	TRHR agonist-2
OCCC1CN(Cc2cc3c(cc2Cl)OCO3)CCN1C1CCCC1 (stereo unspecified)	-2%	0	54*	2%	1%	0	0	5%
CCn1c2cc(C)sc2c2cnn(Cc3ccccc3F)c(=O)c21	.	2	3	.	.	.	.	.
COC(=O)C1=C(C)[C@@H](O)[C@@H](C)[C@](C)(c2cc(OC)c(C)c(OC)c2COc2ccccc2)O1	.	.	.	-1%	-4%	.	.	.
O=C(O)c1ccc(CSc2nnc(-c3ccccc3Cl)n2-c2ccccc2)cc1	-7%	1	51*	0%	-4%	-1	-10	0%
O=C(Nc1ccccc1)C(=O)c1c[nH]c2ccccc12	4%	1	50*	.	.	1	-5	-1%
COc1cccc(Nc2nc(C#N)nc(NC3CCCC3)n2)c1	.	-3	-5	.	.	.	.	.
Cn1nccc1NC(=O)Nc1ccccc1	?	-1	-2	.	.	-2	.	.
Cc1c(-n2cc(C(=O)c3ccccc3O)cc(C#N)c2=O)c(=O)n(-c2ccccc2)n1C	6%	42*	-2	2%	1%	7	-8	?
CCC(CC)C(=O)Nc1cccc(-c2nc3cccnc3s2)c1C	.	0	12	2%	.	.	.	.
COC(=O)[C@]12CCCCC=C1N(CCc1ccc(OC)c(OC)c1)C(=O)[C@H](CC(=O)N1CCCCC1)C2	.	.	.	.	.	-1	.	.
C=CCOc1ccc(C2C(C(=O)c3ccco3)=C(O)C(=O)N2c2nnc(C)s2)cc1 (stereo unspecified)	?	40*	2	15%	-1%	0	-6	2%
O=C(CN1C(=O)/C(=C/c2ccccc2)SC1=S)Nc1cccnc1	?	1	1	-5%	5%	0	.	.
COCCNC(=O)C(c1ccc(OC)cc1)N(C(=O)Cn1nnc2ccccc21)c1cccnc1 (stereo unspecified)	2%	0	42*	-1%	2%	1	-5	0%
Cc1oc(-c2cccc(C(F)(F)F)c2)nc1CN1CCC[C@H]1CO	7%	0	5	0%	-3%	-2	.	.
CCOc1ccc(C2CC(=O)NC(NC(=O)c3cccc(Cl)c3)=N2)cc1 (stereo unspecified)	.	0	-7	0%	.	.	.	.
CCOc1ccc(Sc2cc(C(=O)NCCc3ccc(OC)c(OC)c3)c3ccccc3n2)cc1	.	0	1	8%	.	.	.	.
CCN1CCc2c(sc(NC(=O)c3ccc(S(=O)(=O)N(CCOC)CCOC)cc3)c2C(N)=O)C1	.	0	-4	1%	.	.	.	.
COc1ccc([N+](=O)[O-])cc1NC(=O)c1cn(-c2ccc(Cl)cc2)c(=O)c2ccccc12	-16%	0	72*	-2%	10%	-1	?	1%
Cc1ccccc1OCCn1c(=S)[nH]c2ccccc21	41%	-2	-10	.	.	-3	.	.
COC(=O)C1CCN(c2csc3ccc(C)cc3c2=O)CC1	.	0	1	-2%	.	.	.	.
Cc1ccnc(NC(=O)CCC(=O)N(Cc2ccco2)C(C(=O)NC(C)C)c2ccc(F)cc2)c1 (stereo unspecified)	3%	0	43*	.	.	1	-10	0%
COc1ccc(C(C#N)=Cc2ccccc2OC)cc1	.	.	.	.	.	-2	.	.
Cc1cc(-c2nnc(SCCC(=O)Nc3ccccc3)o2)no1	-3%	1	6	.	.	0	.	.
N#Cc1nc(Nc2cccc(C(F)(F)F)c2)nc(NC2CCCC2)n1	.	1	-2	.	.	.	.	.
CCOC(=O)c1cc([N+](=O)[O-])sc1NC(=O)c1ccc(S(=O)(=O)N2CC3(C)CC2CC(C)(C)C3)cc1 (stereo unspecified)	2%	37*	-16	2%	-3%	4	-2	?
SMILES	MBNL1-CUG inh	TRHR agonist-1	TRHR enhancer-1	Epigenetic reg	CBFb-RUNX1 inh	IL2 activator	TRHR enhancer-2	TRHR agonist-2
CCCCNC(=O)c1cn(-c2ccc(OCC)cc2)c(=O)c2cc(OC)c(OC)cc12	50%	1	47*	0%	6%	-3	5	1%
O=C(NCCc1ccc(Cl)cc1)C12CC3CC(CC(O)(C3)C1)C2	3%	0	45*	.	.	-3	0	1%
Cc1ccc(OCCN2CCN(C)CC2)c([N+](=O)[O-])c1	14%	1	15	2%	0%	1	.	.
CC(C)NC(=O)CN1C(=O)c2cccnc2Sc2ccccc21	.	0	-5	1%	.	.	.	.
CC1CCC2C(=O)N(c3cccc(C(=O)Nc4ccc(F)cc4)c3)C(=O)C2C1 (stereo unspecified)	1%	0	57*	.	.	-4	-1	2%
CC1=CC(=C(C#N)c2nc3ccccc3s2)C=C(C)N1CC1CCCO1 (stereo unspecified)	17%	39*	5	?	?	-6	?	18µM*
O=C(COc1ncnc2ccccc12)Nc1ccc(S(=O)(=O)N2CCOCC2)cc1	-12%	0	43*	4%	2%	1	?	0%
CS(=O)(=O)c1ccc(Cl)c(NC(=O)CN2CCCC2c2ccc3c(c2)OCCCO3)c1 (stereo unspecified)	.	0	46*	.	.	0	-23	1%
COc1cc(NS(=O)(=O)c2ccc(NC(=O)c3cccc(F)c3)cc2)nc(OC)n1	.	0	17	0%	.	.	.	.
C/C(=N\NC(=O)CSc1nnc(C)s1)c1ccc(Cl)cc1	?	0	43*	-1%	0%	1	-2	1%
O=C(c1ccc(Cc2nc3ccccc3[nH]2)cc1)N1CCCCC1	.	.	.	-3%	.	.	.	.
Cc1ccccc1N1C(=O)c2cccc3c(N(C)CCO)ccc(c23)C1=O	?	41*	0	13%	6%	23	1	18µM*
O=C(Nc1ccc(S(=O)(=O)Nc2nccc(C3Cc4ccccc4C(=O)O3)n2)cc1)c1ccccc1 (stereo unspecified)	2%	0	43*	0%	-3%	1	-5	1%
COc1cc(OC)c(CN2CCC(Cc3ccccc3)CC2)cc1Br	-22%	2	3	.	.	0	.	.
CCOC(=O)c1noc2nc(C)n(Cc3cccc(C#N)c3)c(=O)c12	.	0	-4	1%	.	.	.	.
NC(=O)c1c(NC(=O)c2ccccc2C(=O)O)sc2c1CCCC2	5%	0	-12	.	.	-1	.	.
